# Source: PubChem
# RGS7-Gao reg: modulates binding of RGS7 to human Galphao. Multiplexed bead flow cytometry; actives lie on both sides. 220,000 tested, 0.35% active. binding response (% of control), % at 10 µM. P09471; in the data active = binding response below about 49% or above about 150%; inconclusive = no clear call, values can overlap the other calls; inactive = in between;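 also: fluorescent Galphao held in activated GDP-AlF4 state binding bead-coupled RGS7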
# Target sequence (P09471 whole entry, looked up): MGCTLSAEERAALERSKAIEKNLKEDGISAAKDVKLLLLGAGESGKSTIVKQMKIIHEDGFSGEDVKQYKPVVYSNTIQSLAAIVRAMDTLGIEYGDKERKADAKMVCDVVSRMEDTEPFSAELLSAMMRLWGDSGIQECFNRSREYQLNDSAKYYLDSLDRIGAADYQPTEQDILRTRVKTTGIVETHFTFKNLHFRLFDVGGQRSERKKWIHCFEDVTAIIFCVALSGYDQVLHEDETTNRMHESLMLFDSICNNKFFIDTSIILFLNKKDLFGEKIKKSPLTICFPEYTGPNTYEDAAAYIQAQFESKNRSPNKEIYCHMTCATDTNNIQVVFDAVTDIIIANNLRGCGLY
# GSH fluor: GSH bead compound fluorescence profile; GSH beads flow cytometry, compound fluorescence 488/530 nm; stronger effect = higher value; fluorescence (KMESF) at 10 µM; 190,000 tested, 0.25% active; AID 1776; in the data active = fluorescence above about 89;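 also: glutathione beads carrying GST-tagged Bcl family fusion proteins plus one bare bead set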
# Avidin fluor: compound fluoresces at 488/530 nm on avidin beads; compound fluorescence 488/530 nm, flow cytometry; stronger effect = higher value; fluorescence (KMESF) at 10 µM; 220,000 tested, 0.38% active; in the data active = fluorescence above about 47
# RGS16-Gao: regulators of human RGS16-Galphao interaction; 220,000 tested, 0.38% active; AID 1441; binding response (% of control), % at 10 µM; bead-based flow cytometry RGS16-Galphao binding, fluorescence; actives lie on both sides;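 also: Galphao activated by GDP with aluminum fluoride before binding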
# RGS8-Gao: human RGS8-Galphao interaction regulation; response (percent of control binding), % at 10 µM; 220,000 tested, 0.34% active; P09471; multiplexed bead flow cytometry, RGS8-Galphao binding; actives lie on both sides; AID 1423; in the data active = response below about 60% or above about 140%; inactive = in between;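 also: Galphao activated as the GDP aluminium fluoride complex binding bead-coupled RGS8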
# RGS4-Gao reg: human RGS4-Galphao interaction regulation. P09471. Multiplexed bead flow cytometry, RGS4-Galphao binding; actives lie on both sides. binding response (% of control), % at 10 µM. 220,000 tested, 0.33% active; in the data active = binding response below about 49% or above about 150%; inactive = in between;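 also: fluorescent Galphao activated with aluminum fluoride binding bead-coupled RGS4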
# RGS-Gao: regulators of human RGS4-Galphao interaction; shares compounds with RGS16-Gao; multiplexed bead flow cytometry, RGS–Galpha-o binding; RGS4–Galpha-o binding response, % at 10 µM; 1,600 tested, 99% active; AID 1504;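 also: fluorescently labeled Galpha-o bound to GDP with aluminium fluoride binding biotinylated RGS beads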
# Biotin-avidin: biotin-avidin bead binding disruption counter-screen | shares compounds with RGS16-Gao | streptavidin beads, fluorescein-biotin binding, flow cytometry | inhibition, % at 10 µM | 1,700 tested, under 10 active | AID 1783;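 active = inhibition above 50%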;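 also: median green fluorescence of gated singlet beads compared with DMSO control wells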
# RGS8-Gao single: confirmation of regulators of human RGS8-Galphao interaction. bead-based flow cytometry RGS8-Galphao binding, fluorescence; actives lie on both sides. shares compounds with RGS16-Gao. AID 1836. 1,700 tested, 3% active. binding response (% of control), % at 10 µM; in the data active = binding response below about 72% or above about 130%; inactive = in between;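 also: Galphao activated as GDP AlF4 complex before binding bead RGS8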
# RGS7-Gao confirm: confirmation of regulators of human RGS7-Galphao interaction. shares compounds with RGS16-Gao. bead-based flow cytometry RGS7-Galphao binding; actives lie on both sides. response (percent of control binding), % at 10 µM. 1,700 tested, 7.8% active; in the data active = response below about 75% or above about 130%; inactive = in between;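 also: fluorescent Galphao activated with GDP and aluminum fluoride binding bead-coupled RGS7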
# RGS16-Gao conf: confirmation of regulators of human RGS16-Galphao interaction. response (% of control binding), % at 10 µM. bead-based flow cytometry, RGS16-Galphao binding; actives lie on both sides. 1,700 tested, 4% active. shares compounds with RGS16-Gao; in the data active = response below about 74% or above about 130%; inactive = in between;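 also: Galphao activated as the GDP aluminium fluoride complex binding bead-coupled RGS16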
# RGS4-Gao confirm: confirmation of regulators of human RGS4-Galphao interaction | 1,700 tested, 4% active | shares compounds with RGS16-Gao | binding response (% of control), % at 10 µM | RGS4-Galphao binding, multiplexed bead flow cytometry; actives lie on both sides; in the data active = binding response below about 74% or above about 130%; inactive = in between
# RGS19-Gao conf: RGS19-Galphao interaction regulation, single point confirmation | shares compounds with RGS16-Gao | bead-based flow cytometry RGS19-Galphao binding; actives lie on both sides | response (percent of control binding), % at 10 µM | 1,700 tested, 5% active | AID 1841; in the data active = response below about 50% or above about 160%; inactive = in between
# Target sequence (P09471 whole entry, looked up): as above
# Target sequence (P49795 whole entry, looked up): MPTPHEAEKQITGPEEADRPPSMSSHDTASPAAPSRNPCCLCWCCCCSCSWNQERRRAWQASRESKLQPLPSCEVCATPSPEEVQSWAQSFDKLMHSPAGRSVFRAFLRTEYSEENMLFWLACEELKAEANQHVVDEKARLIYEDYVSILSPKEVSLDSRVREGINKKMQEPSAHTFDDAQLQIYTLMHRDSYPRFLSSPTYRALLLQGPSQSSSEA
# A number is an active result; - = inactive; ? = inconclusive; . = not tested or not shown; [ ] = remark or other dose. An excerpt weighted towards active compounds, which were near 1.2% of everything screened. Unless noted, no rule for the calls is given here.
SMILES,RGS7-Gao reg,GSH fluor,Avidin fluor,RGS16-Gao,RGS8-Gao,RGS4-Gao reg,Biotin-avidin,RGS8-Gao single,RGS7-Gao confirm,RGS16-Gao conf,RGS4-Gao confirm,RGS19-Gao conf,others
CCSc1nnc(NC(=O)C(CC)(C(F)(F)F)C(F)(F)F)s1,-,-,-,-,-,-,.,.,.,.,.,.,
Cn1c(-c2cccc(Br)c2)cnc1NCc1cccnc1,-,-,-,-,-,-,.,.,.,.,.,.,
c1cc2c(cc1Nc1nc(-c3ccc4c(c3)OCO4)cs1)OCCO2,-,-,-,-,-,-,.,.,.,.,.,.,
N#CC1=C2SCCN2C(=O)C(C#N)C12CCCCC2 (configuration not stated),-0.9,-,.,-10.3,12.7,-14.9,-,-,-,-,-,-,
COc1ccc2c(CC(=O)OCC(=O)c3ccc(F)cc3)coc2c1,181[activator],-,102,-,-,-,-,-,-,-,-,-,RGS-Gao=113
CCC(C)(C)NC(=O)c1cc(C(=O)OC)cc([N+](=O)[O-])c1,-,-,-,-,-,-,.,.,.,.,.,.,
Cc1cccc(/C(N)=N/OC(=O)C23CC4CC(CC(C4)C2)C3)c1,-,-,-,12.1,55.7,-,-,-,-,-,-,-,RGS-Gao=80.1
O=C(N/N=C\c1ccc[nH]1)C1COc2ccccc2O1 (configuration not stated),?,.,-,-,-,-,.,.,.,.,.,.,
CCOc1ccc2ncc(C(=O)c3ccc(OC)cc3)c(N3CCN(CC)CC3)c2c1,309[activator],129,50,284[activator],-,359[activator],-,-,-,-,-,-,
O=C(O)/C=C/C(=O)N1CCN(S(=O)(=O)c2cccc(C(F)(F)F)c2)CC1,-,-,-,-,-,-,.,.,.,.,.,.,
O=[N+]([O-])c1ccc(Nc2nc(NC3CCCCC3)nc(N3CCCC3)n2)cc1,160[activator],-,-,-,-,170[activator],-,-,-,-,-,-,
Cc1cc(C)c(S(=O)(=O)/N=C2/C=C(Sc3ncn[nH]3)C(=O)c3ccccc32)cc1C,-,-,-,-0.4,-,-,.,.,.,.,.,.,RGS-Gao=89.5
CC(=O)NC(C)c1ccc(Cl)c(Cl)c1 (configuration not stated),-,-,-,-,156.0[activator],-,.,.,.,.,.,.,RGS-Gao=138.9
CN(C)S(=O)(=O)c1ccc2[nH]cc(/C=C/c3nc4ccccc4c(=O)n3-c3ccccc3)c2c1,-,-,-,-,-,-,.,.,.,.,.,.,
O=c1ccn(CCc2c[nH]c3ccccc23)c2c1CCCC2,-,-,-,-,-,-,.,.,.,.,.,.,
COc1ccccc1N1CCN(S(=O)(=O)c2ccc3c4c(cccc24)C(=O)N3)CC1,-,-,-,-,-,-,.,.,.,.,.,.,
CN(C)CCNc1oc(-c2cccc(Cl)c2)nc1C#N,12.5,-,-,5.0,31.4,0.2,-,-,-,-,-,-,
CCCC1Cc2c(sc(N)c2C#N)CO1 (configuration not stated),?,-,-,-,-,-,.,.,.,.,.,.,
OC(c1ccccc1)c1nccc2ccccc12 (configuration not stated),-,-,-,-,-,-,.,.,.,.,.,.,
OC12CCCCC1C(c1ccc3c(c1)OCO3)N(Cc1ccc(F)cc1)CC2 (configuration not stated),-,-,-,-,-,-,.,.,.,.,.,.,
Cn1c(=O)c2c(nc(SCCN3CCOCC3)n2Cc2ccccc2Cl)n(C)c1=O,-,-,-,-,-,-,.,.,.,.,.,.,
CCCCC(=O)NC(=S)Nc1nnn(CCC)n1,-,-,-,-,-,-,.,.,.,.,.,.,
CCCC(C(=O)c1ccccc1)n1cncn1 (configuration not stated),-,-,-,-9.0,-,-,-,-,-,-,-,-,RGS-Gao=70
CCOc1ccc(S(=O)(=O)NC2CCCCCC2)cc1,35,-,-,-,50,46,-,-,-,-,-,-,
COc1ccc(NC(=O)Nc2nnc(-c3ccccc3SCc3ccccc3)s2)cc1,.,-,.,.,.,.,-,-,-,-,-,-,
SMILES,RGS7-Gao reg,GSH fluor,Avidin fluor,RGS16-Gao,RGS8-Gao,RGS4-Gao reg,Biotin-avidin,RGS8-Gao single,RGS7-Gao confirm,RGS16-Gao conf,RGS4-Gao confirm,RGS19-Gao conf,others
CCc1ccc(C(=O)c2cnc3ccc(OC)cc3c2N2CCN(CC)CC2)cc1,-,-,-,-,-,-,.,.,.,.,.,.,
CC(=O)NCCNS(=O)(=O)c1ccc(C)c([N+](=O)[O-])c1,-,.,-,-,-,-,.,.,.,.,.,.,
Oc1c(C(c2cccs2)N2CCN(c3cccc(Cl)c3)CC2)sc2ncnn12 (configuration not stated),-,-,-,-,-,-,.,.,.,.,.,.,
Cc1ccc(S(=O)(=O)N/N=C\c2cc([N+](=O)[O-])ccc2Cl)cc1,-,-,-,-,-,-,.,.,.,.,.,.,
CCOC(=O)N1CCC(NC(=O)c2ccc(N3CCC4(CC3)OCCO4)c([N+](=O)[O-])c2)CC1,-,-,-,-,-,-,.,.,.,.,.,.,
Cn1c(CSCc2ccc(Cl)cc2)nnc1SCC(=O)Nc1nccs1,-,-,-,-,-,-,.,.,.,.,.,.,
C#Cc1ccc([C@H]2C=C(C(=O)N3CCN(Cc4ccc5c(c4)OCO5)CC3)O[C@@H](OCc3ccc(CO)cc3)C2)cc1,-,-,-,-,-,-,.,.,.,.,.,.,
CC(C)=NOc1nc(N(C)C)nc(N(C)C)n1,-,-,-,207.6[activator],-,-,-,-,-,-,-,-,RGS-Gao=107.7
O=c1oc2ccccc2c(N2CCCC2)c1[N+](=O)[O-],157[activator],-,-,180[activator],161[activator],157[activator],-,-,-,-,-,-,
Cc1cc(C)n(-c2nc3ccccc3c(=O)n2OCC(=O)Nc2c(C)cccc2C)n1,-,-,-,-,174[activator],-,-,127[activator],276[activator],210[activator],210[activator],246[activator],RGS-Gao=149
NC1=NC(=O)CC(C(=O)Nc2cccc3ccccc23)S1 (configuration not stated),-,-,-,-,-,-,.,.,.,.,.,.,
C=CCOC(=O)C1CC=CCC1C(=O)Oc1ccc(F)cc1F (configuration not stated),-,-,-,-,-,-,.,.,.,.,.,.,
CCOc1ccc2[nH]c(=O)c(CN(CC3COCCO3)C(=O)c3ccc(C)cc3)cc2c1 (configuration not stated),-,-,-,-,-,-,.,.,.,.,.,.,
O=S(=O)(N/N=C/c1ccccc1F)c1ccccc1,?,-,-,11.2,14.0,22.3,-,-,-,-,-,-,
